Among the data in PMC7862700, “An all-to-all approach to the identification of sequence-specific readers for epigenetic DNA modifications on cytosine” are binding signal values, retold here.

Common to all, as to test: DAPPL (digital affinity profiling via proximity ligation, sequencing); 10 mM Tris-HCl pH 7.5, 50 mM NaCl, 1 mM DTT, 4% glycerol, room temperature, 30 min; GST-TFs on glutathione beads, 16-mer random dsDNA library, 0.1% formaldehyde crosslink after washing; high values mean tight binding
One assay concerns the target T1, FEV (Homo sapiens, UniProt Q99581 1-238).
T1 sequence: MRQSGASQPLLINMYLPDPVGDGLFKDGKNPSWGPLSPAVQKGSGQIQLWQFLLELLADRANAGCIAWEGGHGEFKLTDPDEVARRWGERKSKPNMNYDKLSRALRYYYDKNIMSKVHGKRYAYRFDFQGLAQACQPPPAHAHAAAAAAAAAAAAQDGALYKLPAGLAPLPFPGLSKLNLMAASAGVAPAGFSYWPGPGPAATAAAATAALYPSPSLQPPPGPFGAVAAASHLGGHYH
To be noted: protein: recombinant; tags: N-terminal GST; dsDNA, one strand shown. In outline: (§1)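 Human transcription factors were made in yeast as GST fusions, captured on glutathione beads and barcoded with DNA. With a tag-only sample included, the pool was incubated with 200 nmole of a random double-stranded 16-mer DNA library in Tris/NaCl/DTT/glycerol buffer at room temperature for 30 min, then crosslinked with 0.1% formaldehyde after washing, ligated by proximity, amplified and sequenced. For binding signal, each hexamer's read frequency for a factor is divided by its frequency for the tag-only sample.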

In another assay the target is ETV5 (Homo sapiens, UniProt P41161 1-510). As to conditions: protein: recombinant; tags: N-terminal GST; dsDNA, one strand shown. A digest of the protocol: as §1
Chain of ETV5 (P41161 whole entry): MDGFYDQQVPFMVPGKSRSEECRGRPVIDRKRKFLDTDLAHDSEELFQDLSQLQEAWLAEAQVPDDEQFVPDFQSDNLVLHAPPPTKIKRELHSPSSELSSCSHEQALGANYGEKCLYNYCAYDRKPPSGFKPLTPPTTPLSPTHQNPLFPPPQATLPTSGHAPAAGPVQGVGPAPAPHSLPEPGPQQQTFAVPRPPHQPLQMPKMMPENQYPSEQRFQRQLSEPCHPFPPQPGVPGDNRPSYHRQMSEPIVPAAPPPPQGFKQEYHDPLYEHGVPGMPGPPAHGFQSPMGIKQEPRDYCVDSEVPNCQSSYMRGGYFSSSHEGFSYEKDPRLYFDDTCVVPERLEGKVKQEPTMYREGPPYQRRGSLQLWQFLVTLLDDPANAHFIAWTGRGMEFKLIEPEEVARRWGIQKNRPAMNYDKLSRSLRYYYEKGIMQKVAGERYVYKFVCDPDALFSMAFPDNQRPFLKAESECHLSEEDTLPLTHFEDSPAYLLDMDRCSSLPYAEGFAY
Another assay addresses HSF1 (Homo sapiens, UniProt Q00613 1-529). As to conditions: protein: recombinant; tags: N-terminal GST; chain copies: 3; dsDNA, one strand shown. A digest of the protocol:
as §1

The target of another assay is T2, SPIC (Homo sapiens, UniProt Q8N5J4 1-248).
T2 sequence: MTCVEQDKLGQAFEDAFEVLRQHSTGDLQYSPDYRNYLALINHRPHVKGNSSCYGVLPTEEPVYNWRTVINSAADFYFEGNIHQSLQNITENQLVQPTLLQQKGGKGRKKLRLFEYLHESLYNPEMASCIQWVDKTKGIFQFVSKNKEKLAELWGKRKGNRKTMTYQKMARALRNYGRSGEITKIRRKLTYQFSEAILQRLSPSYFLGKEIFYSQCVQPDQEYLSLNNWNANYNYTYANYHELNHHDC
To be noted: protein: recombinant; tags: N-terminal GST; dsDNA, one strand shown. In outline:
as §1

For a further assay, the target named is ELF4 (Homo sapiens, UniProt Q99607 1-663). To be noted: protein: recombinant; tags: N-terminal GST; dsDNA, one strand shown. A digest of the protocol:
as §1

The target in the next assay is T3, ELK4 (Homo sapiens, UniProt P28324-2 1-405).
T3 sequence: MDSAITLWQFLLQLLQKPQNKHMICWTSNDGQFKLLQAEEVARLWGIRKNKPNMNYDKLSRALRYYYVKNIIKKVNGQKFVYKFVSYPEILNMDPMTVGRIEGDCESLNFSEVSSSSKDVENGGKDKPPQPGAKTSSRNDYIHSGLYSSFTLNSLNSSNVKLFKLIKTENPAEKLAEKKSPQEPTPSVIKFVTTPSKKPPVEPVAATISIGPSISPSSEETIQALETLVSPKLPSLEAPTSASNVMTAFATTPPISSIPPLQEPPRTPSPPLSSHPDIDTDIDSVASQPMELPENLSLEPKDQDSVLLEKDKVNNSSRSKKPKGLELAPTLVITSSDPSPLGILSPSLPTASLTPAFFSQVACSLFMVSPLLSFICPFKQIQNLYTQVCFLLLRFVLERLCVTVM
To be noted: protein: recombinant; tags: N-terminal GST; dsDNA, one strand shown. In outline:
as §1

The target of another assay is T4, ETV2 (Homo sapiens, UniProt O00321 1-342).
T4 sequence: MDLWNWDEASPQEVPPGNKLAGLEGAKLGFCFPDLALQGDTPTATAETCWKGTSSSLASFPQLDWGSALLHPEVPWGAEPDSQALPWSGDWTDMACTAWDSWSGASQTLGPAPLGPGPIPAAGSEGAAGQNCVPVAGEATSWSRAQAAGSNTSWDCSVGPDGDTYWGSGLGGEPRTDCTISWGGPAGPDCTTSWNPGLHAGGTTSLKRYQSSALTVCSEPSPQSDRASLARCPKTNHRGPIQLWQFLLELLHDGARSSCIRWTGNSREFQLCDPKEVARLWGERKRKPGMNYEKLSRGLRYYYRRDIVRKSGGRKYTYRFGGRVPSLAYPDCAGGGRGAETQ
To be noted: protein: recombinant; tags: N-terminal GST; dsDNA, one strand shown. A digest of the protocol:
as §1

A further assay addresses T5, ELF3 (Homo sapiens, UniProt P78545 1-371).
T5 sequence: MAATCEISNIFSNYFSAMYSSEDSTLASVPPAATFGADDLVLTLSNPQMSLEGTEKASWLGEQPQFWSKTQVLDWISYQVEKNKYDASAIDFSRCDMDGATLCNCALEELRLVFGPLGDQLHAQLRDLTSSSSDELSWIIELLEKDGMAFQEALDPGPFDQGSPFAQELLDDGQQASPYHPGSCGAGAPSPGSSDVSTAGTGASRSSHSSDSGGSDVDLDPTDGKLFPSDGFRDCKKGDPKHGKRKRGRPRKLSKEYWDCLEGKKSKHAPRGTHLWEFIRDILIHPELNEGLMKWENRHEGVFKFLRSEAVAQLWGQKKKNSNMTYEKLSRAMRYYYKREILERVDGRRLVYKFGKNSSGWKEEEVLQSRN
To be noted: protein: recombinant; tags: N-terminal GST; dsDNA, one strand shown. In outline: as §1

In a further assay the target is CRX (Homo sapiens, UniProt O43186 1-299). To be noted: protein: recombinant; tags: N-terminal GST; dsDNA, one strand shown. A digest of the protocol:
as §1

The next assay concerns the target ETV1 (Homo sapiens, UniProt P50549 1-477). To be noted: protein: recombinant; tags: N-terminal GST; dsDNA, one strand shown. In outline:
as §1

Another assay concerns the target T6, ERF (Homo sapiens, UniProt P50548 1-548).
T6 sequence: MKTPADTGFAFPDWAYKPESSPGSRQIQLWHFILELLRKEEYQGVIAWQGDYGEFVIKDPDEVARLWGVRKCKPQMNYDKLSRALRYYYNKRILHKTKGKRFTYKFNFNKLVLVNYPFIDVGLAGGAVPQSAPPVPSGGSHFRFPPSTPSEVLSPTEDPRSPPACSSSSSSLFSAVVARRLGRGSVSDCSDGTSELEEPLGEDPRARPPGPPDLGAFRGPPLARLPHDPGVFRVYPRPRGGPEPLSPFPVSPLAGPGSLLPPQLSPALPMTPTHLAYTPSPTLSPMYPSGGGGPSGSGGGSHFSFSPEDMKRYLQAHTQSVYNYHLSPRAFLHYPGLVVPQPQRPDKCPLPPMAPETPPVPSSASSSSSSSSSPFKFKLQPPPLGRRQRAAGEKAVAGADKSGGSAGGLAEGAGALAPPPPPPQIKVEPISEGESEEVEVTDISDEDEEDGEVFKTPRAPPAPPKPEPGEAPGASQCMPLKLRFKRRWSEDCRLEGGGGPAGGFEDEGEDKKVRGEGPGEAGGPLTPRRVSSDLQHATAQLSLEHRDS
To be noted: protein: recombinant; tags: N-terminal GST; dsDNA, one strand shown. In outline:
as §1

A further assay concerns the target T7, ETV3L (Homo sapiens, UniProt Q6ZN32 1-361).
T7 sequence: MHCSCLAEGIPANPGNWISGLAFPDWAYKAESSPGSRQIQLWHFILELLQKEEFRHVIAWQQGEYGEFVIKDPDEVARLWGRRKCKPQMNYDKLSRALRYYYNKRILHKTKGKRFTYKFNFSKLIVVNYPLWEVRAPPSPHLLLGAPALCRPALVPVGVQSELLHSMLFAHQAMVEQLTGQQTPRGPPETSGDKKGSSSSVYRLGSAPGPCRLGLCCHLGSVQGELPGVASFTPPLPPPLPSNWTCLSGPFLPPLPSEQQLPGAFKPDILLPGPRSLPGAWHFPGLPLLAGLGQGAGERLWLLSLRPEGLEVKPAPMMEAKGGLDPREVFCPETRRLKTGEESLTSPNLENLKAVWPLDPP
As to conditions: protein: recombinant; tags: N-terminal GST; dsDNA, one strand shown. A digest of the protocol: as §1

The target of a further assay is T8, ETS2 (Homo sapiens, UniProt P15036 1-469).
T8 sequence: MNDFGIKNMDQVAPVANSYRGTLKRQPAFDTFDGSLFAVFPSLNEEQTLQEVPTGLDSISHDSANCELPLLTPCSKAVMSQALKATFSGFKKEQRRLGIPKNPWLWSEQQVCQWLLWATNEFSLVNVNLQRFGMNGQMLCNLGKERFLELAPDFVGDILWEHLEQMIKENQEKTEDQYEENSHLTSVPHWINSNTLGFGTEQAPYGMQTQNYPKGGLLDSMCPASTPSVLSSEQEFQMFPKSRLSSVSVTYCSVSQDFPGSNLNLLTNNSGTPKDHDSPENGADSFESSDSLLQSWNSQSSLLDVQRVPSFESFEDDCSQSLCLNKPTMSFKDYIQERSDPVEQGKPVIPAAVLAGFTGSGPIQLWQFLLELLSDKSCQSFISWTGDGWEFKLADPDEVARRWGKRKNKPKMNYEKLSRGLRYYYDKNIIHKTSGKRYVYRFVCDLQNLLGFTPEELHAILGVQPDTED
To be noted: protein: recombinant; tags: N-terminal GST; dsDNA, one strand shown. In outline:
as §1

For another assay, the target named is T9, SPDEF (Homo sapiens, UniProt O95238 1-335).
T9 sequence: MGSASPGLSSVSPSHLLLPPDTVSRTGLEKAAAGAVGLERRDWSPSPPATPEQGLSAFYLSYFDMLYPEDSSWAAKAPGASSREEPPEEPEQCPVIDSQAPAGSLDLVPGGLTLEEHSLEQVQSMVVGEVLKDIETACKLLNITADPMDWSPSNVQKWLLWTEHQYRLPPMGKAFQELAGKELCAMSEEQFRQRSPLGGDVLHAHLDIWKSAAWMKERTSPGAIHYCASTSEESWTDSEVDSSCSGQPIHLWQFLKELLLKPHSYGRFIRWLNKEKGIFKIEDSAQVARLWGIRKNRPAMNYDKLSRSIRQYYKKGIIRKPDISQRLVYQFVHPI
As to conditions: protein: recombinant; tags: N-terminal GST; dsDNA, one strand shown. In outline:
as §1

The next assay deals with T10, ETV7 (Homo sapiens, UniProt Q9Y603 1-341).
T10 sequence: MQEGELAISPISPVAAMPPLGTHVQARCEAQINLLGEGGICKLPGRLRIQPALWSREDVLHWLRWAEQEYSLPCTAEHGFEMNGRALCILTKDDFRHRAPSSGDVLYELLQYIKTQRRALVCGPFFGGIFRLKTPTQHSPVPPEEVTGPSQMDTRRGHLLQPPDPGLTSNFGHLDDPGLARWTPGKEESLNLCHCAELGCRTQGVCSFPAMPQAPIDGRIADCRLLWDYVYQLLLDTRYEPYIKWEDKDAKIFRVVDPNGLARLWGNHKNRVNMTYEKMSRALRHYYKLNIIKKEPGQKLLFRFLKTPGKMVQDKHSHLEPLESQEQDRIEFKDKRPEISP
As to conditions: protein: recombinant; tags: N-terminal GST; dsDNA, one strand shown. A digest of the protocol:
as §1

The target in a further assay is T11, ELF5 (Homo sapiens, UniProt Q9UKW6-2 1-255).
T11 sequence: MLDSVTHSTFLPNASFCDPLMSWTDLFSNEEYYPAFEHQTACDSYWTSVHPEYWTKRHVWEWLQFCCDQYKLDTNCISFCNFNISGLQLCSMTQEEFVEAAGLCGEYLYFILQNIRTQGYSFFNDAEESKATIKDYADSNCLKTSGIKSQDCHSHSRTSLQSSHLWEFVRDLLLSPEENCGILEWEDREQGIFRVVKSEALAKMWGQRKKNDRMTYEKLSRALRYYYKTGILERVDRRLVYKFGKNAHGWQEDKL
As to conditions: protein: recombinant; tags: N-terminal GST; dsDNA, one strand shown. In outline:
as §1

Another assay deals with T12, ETV3 (Homo sapiens, UniProt P41162-2 1-143).
T12 sequence: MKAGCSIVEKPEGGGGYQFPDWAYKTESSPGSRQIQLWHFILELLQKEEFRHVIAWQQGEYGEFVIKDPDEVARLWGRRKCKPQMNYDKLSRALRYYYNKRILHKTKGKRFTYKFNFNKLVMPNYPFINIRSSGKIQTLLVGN
To be noted: protein: recombinant; tags: N-terminal GST; dsDNA, one strand shown. In outline: as §1

For the next assay, the target named is ETV6 (Homo sapiens, UniProt P41212 1-452). As to conditions: protein: recombinant; tags: N-terminal GST; dsDNA, one strand shown. In outline: as §1
Chain of ETV6 (P41212 whole entry): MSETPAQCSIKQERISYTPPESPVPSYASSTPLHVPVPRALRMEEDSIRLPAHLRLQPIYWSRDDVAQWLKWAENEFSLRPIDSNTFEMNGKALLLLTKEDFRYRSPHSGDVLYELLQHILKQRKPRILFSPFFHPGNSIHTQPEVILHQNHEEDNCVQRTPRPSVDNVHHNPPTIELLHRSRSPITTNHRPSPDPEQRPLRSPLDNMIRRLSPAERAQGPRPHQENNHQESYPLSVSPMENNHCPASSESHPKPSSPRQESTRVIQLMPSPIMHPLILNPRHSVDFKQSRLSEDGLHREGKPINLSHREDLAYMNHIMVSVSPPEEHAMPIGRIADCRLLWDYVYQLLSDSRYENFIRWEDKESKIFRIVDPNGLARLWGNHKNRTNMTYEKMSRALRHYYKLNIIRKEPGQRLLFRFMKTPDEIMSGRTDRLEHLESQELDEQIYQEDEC

Chain of ETV1 (P50549 whole entry): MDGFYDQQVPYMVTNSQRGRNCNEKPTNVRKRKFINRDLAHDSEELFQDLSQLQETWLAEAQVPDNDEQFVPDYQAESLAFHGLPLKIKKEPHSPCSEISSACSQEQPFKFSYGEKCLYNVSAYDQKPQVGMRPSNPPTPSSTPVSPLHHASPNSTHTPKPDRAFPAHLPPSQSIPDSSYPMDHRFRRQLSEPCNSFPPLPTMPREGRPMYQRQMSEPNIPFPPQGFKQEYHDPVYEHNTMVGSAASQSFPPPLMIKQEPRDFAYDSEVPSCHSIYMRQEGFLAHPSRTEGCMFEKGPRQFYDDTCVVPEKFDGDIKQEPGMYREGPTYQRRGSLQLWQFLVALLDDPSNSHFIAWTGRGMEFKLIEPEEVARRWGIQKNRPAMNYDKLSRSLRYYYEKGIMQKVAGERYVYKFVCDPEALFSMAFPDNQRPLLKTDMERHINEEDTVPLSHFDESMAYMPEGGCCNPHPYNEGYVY
Chain of CRX (O43186 whole entry): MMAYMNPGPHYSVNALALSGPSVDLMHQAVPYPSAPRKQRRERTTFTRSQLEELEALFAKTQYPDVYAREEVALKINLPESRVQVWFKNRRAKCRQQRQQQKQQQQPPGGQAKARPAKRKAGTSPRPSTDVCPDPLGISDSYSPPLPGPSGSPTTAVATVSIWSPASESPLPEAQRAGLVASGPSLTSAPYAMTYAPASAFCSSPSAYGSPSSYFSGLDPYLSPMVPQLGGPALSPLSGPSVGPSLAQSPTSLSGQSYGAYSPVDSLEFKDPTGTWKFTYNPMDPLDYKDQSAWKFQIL
Chain of ELF4 (Q99607 whole entry): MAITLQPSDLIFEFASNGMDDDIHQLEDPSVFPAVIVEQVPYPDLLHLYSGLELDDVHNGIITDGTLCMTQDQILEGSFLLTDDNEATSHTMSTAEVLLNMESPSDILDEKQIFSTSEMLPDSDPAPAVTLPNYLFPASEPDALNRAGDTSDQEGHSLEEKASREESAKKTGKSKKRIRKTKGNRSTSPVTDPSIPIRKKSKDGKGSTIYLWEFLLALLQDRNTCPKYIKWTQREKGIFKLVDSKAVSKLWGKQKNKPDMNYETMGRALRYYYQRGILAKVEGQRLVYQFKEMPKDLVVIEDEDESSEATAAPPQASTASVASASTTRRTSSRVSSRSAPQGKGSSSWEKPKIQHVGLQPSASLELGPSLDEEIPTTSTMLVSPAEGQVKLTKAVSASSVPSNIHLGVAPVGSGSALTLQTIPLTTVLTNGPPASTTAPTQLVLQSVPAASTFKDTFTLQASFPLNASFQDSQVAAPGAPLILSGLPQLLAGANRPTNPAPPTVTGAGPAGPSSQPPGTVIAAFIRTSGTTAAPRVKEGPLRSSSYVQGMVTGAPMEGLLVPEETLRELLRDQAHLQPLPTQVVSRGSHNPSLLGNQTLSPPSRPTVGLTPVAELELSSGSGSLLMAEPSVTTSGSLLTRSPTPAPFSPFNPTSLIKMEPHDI
Chain of HSF1 (Q00613 whole entry): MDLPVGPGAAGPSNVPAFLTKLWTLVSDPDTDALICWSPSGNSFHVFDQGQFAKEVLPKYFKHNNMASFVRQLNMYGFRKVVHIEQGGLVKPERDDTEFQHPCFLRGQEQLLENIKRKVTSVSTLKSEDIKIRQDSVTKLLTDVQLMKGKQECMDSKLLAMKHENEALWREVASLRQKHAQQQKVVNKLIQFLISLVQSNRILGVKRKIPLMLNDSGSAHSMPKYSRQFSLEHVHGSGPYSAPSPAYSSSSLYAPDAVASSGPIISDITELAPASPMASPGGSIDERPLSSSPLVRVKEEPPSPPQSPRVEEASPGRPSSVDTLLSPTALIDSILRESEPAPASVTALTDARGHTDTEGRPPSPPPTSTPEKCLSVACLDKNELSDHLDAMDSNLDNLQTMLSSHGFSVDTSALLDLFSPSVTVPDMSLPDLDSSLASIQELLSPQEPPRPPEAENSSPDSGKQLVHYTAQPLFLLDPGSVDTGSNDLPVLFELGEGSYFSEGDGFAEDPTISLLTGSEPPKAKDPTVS

AAACAT: the binding signal is 1.45 fold enrichment (6-mer frequency, TF over GST control) in the assay with FEV; 1.57 fold enrichment (6-mer frequency, TF over GST control) with ETV5; 1.48 fold enrichment (6-mer frequency, TF over GST control) with HSF1; 1.53 fold enrichment (6-mer frequency, TF over GST control) with SPIC; 1.53 fold enrichment (6-mer frequency, TF over GST control) with ELF4; 1.49 fold enrichment (6-mer frequency, TF over GST control) with ELK4. Also, the binding signal in the assay with ETV2 was 1.53 fold enrichment (6-mer frequency, TF over GST control); with ELF3 it was 1.53 fold enrichment (6-mer frequency, TF over GST control); with CRX it was 1.32 fold enrichment (6-mer frequency, TF over GST control); in the assay with ETV1 it was 1.43 fold enrichment (6-mer frequency, TF over GST control); with ERF, 1.45 fold enrichment (6-mer frequency, TF over GST control); with ETV3L, 1.46 fold enrichment (6-mer frequency, TF over GST control). For the same sequence, the binding signal with ETS2 is 1.48 fold enrichment (6-mer frequency, TF over GST control); in the assay with SPDEF, 1.51 fold enrichment (6-mer frequency, TF over GST control); with ETV7, 1.44 fold enrichment (6-mer frequency, TF over GST control); with ELF5, 1.51 fold enrichment (6-mer frequency, TF over GST control); in the assay with ETV3, 1.48 fold enrichment (6-mer frequency, TF over GST control); with ETV6, 1.52 fold enrichment (6-mer frequency, TF over GST control).
